From PubChem BioAssay (NCI)
About 79,000 compounds went through this panel and 15% of them were active in at least one assay; those are over-represented in the sample as a whole. Activity calls are given as the source filed them. Cut-off read from the data, not from the text of the source: active = growth inhibition above about 70%; inactive = the rest. Residues, ends and D or L forms follow the SMILES beside them. *: point of attachment. Fmoc = O=C(OCC1c2ccccc2-c2ccccc21)*; Boc = CC(C)(C)OC(=O)*

Assay: NCI Yeast Anticancer Drug Screen. Data for the cln2 rad14 strain (AID 165);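 note: 0% = growth equal to vehicle treated cultures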
Details: S. cerevisiae cln2 rad14 strain, at 50.0 µM, hits give high values
Summary of the method: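 cln2 rad14 yeast strain; compound exposure; growth inhibition read vs vehicle controls.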

| SMILES | growth inhibition |
| --- | --- |
| OC(Cc1cccc2ccccc12)CN1CCC(c2ccccc2)CC1 (stereo unspecified) | 74.2% (active) |
| C1=CCN([B-](c2ccccc2)[C+]2CCCCC2)C=C1 | 2.1% (inactive) |
| O=[N+]([O-])c1cc[n+]([O-])c(Cl)c1 | 99% (active) |
| CCCNC(=O)OCc1c(COC(=O)NCCC)c(-c2ccc(Cl)c(Cl)c2)n2c1CCC2 | 22.8% (inactive) |
| CC1(C)CC(=O)C(C(=O)Nc2cccs2)=C(O)C1 | 89.4% (active) |
| O=C(NO)c1coc2ccccc2c1=O | 19.8% (inactive) |
| COc1ccc(C(C)c2cc3c(cc2OCC(C)=O)OCO3)cc1 (stereo unspecified) | -48.7% (inactive) |
| CCS(=O)(=O)Nc1ccc(Nc2c3ccccc3nc3ccccc23)c(OC)c1 | 53.4% (inactive) |
| O=S(=O)(c1ccccc1)N1CN2CN(C1)CN(S(=O)(=O)c1ccccc1)C2 | -16.4% (inactive) |
| CC1=NN(C(=O)c2ccccc2O)C(=O)/C1=C/c1ccco1 | 83.5% (active) |
| O=C1C=C(Br)C(=O)c2ccccc21 | 99.1% (active) |
| C[N+](C)([O-])CCCNc1c2ccccc2nc2cccc([N+](=O)[O-])c12 | 87.2% (active) |
| Cc1cccc2c(NCCCN(C)C)c3c([N+](=O)[O-])ccc(C)c3nc12 | 91% (active) |
| OC1(c2ccccc2)C2CC=CC2C1(c1ccccc1)c1ccccc1 (stereo unspecified) | -3.15% (inactive) |
| C[n+]1c(-c2ccc(/C=N/NC(=O)c3ccc(C(=O)N/N=C/c4ccc(-c5cn6ccccc6[n+]5C)cc4)cc3)cc2)cn2ccccc21 | 51.4% (inactive) |
| CCN(CC)CCC(=O)Nc1ccc2sc3ccccc3c(=O)c2n1 | 21.4% (inactive) |
| O=[N+]([O-])c1ccc2nc(=S)[nH]n2c1 | -7.5% (inactive) |
| O=C(c1ccccc1)[C@H]1Nc2ccc(Cl)cc2[C@H]2OCCC[C@@H]12 | 32.6% (inactive) |
| COc1cc([N+](=O)[O-])c2ncccc2c1Br | 81.8% (active) |
| O=S(=O)(c1cccc(C(F)(F)F)c1)N1c2ccccc2-n2cccc2C1c1cccnc1 (stereo unspecified) | 93.9% (active) |
| CC(C)(C)OC(=O)NCCCCC(NC(=O)C(Cc1c[nH]c2ccccc12)NC(=O)OCC1c2ccccc2-c2ccccc21)C(=O)O (stereo unspecified) (Fmoc-Trp-Lys(Boc)-OH; configuration not given here) | 82.8% (active) |

Assay: NCI Yeast Anticancer Drug Screen. Data for the bub3 strain (AID 167)
Details: S. cerevisiae bub3 mutant strain, at 1.2 µM, hits give high values
Summary of the method: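 Yeast carrying a defined mutation is treated with each compound, and growth is compared with that of vehicle-exposed cells to give inhibition.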

| SMILES | growth inhibition |
| --- | --- |
| CC(C)C(=O)CC(Sc1ccc(N)cc1)c1ccccc1 (stereo unspecified) | 87% (active) |
| CC(C)OP(=O)(OC(C)C)/C(Cl)=N/Nc1ccc([N+](=O)[O-])cc1 | -4% (inactive) |
| O=[N+]([O-])c1cc(Cl)ccc1S(=O)(=O)c1ccc(Cl)cc1[N+](=O)[O-] | -21% (inactive) |
| CCCCCCNCCCNc1c2cc(OC)ccc2nc2cccc([N+](=O)[O-])c12 | -6% (inactive) |
| N#CCC(=O)N/N=C(\c1ccccc1)C(c1ccccc1)C1(O)C(=O)Nc2c(Cl)ccc(Cl)c21 (stereo unspecified) | 2% (inactive) |
| CN(C)CCNCCCNc1c2ccccc2nc2cccc([N+](=O)[O-])c12 | -5% (inactive) |
| CCC[CH2][Ge]([CH2]CCC)([CH2]CCC)[O]C(=O)C(O)c1ccccc1 (stereo unspecified) | -2% (inactive) |
| COc1ccc(-c2cc(-c3cc(C)cc(Cl)c3O)nc3[nH]c(=S)[nH]c(=S)c23)cc1 | 2% (inactive) |
| O=[N+]([O-])c1ccc(/C=C\c2ccc3c(c2)OCO3)c([N+](=O)[O-])c1 | -7% (inactive) |
| O=C1c2ccccc2N2OC3(N4CCCC4)CCCCC3C12c1ccccc1 (stereo unspecified) | -19% (inactive) |
| CC(C)OC(=O)NNc1cc(Cl)ccc1Cl | 4% (inactive) |
| Cc1oc2ccccc2c(=O)c1Cn1nnc2ccccc21 | -1% (inactive) |
| CC1(C)OC(=O)C(=Cc2ccc([N+](=O)[O-])s2)C(=O)O1 | -18% (inactive) |
| CCN(CC)CCCNc1ccc([N+](=O)[O-])c2nc3ccc(OC)cc3c(NCCCN(CC)CC)c12 | -6% (inactive) |
| COc1cccc(/C=C2\S/C(=N/Nc3nc(-c4ccc([N+](=O)[O-])cc4)cs3)NC2=O)c1O | 7% (inactive) |
| OC(Cc1cccc2ccccc12)CN1CCC(c2ccccc2)CC1 (stereo unspecified) | 39% (inactive) |
| C1=CCN([B-](c2ccccc2)[C+]2CCCCC2)C=C1 | 2% (inactive) |
| O=[N+]([O-])c1cc[n+]([O-])c(Cl)c1 | -16% (inactive) |

| SMILES | growth inhibition |
| --- | --- |
| CCCNC(=O)OCc1c(COC(=O)NCCC)c(-c2ccc(Cl)c(Cl)c2)n2c1CCC2 | -53% (inactive) |
| CC1(C)CC(=O)C(C(=O)Nc2cccs2)=C(O)C1 | 26% (inactive) |
| O=C(NO)c1coc2ccccc2c1=O | -6% (inactive) |
| COc1ccc(C(C)c2cc3c(cc2OCC(C)=O)OCO3)cc1 (stereo unspecified) | 2% (inactive) |
| O=S(=O)(c1ccccc1)N1CN2CN(C1)CN(S(=O)(=O)c1ccccc1)C2 | -13% (inactive) |
| CC1=NN(C(=O)c2ccccc2O)C(=O)/C1=C/c1ccco1 | 40% (inactive) |
| O=C1C=C(Br)C(=O)c2ccccc21 | 22% (inactive) |
| C[N+](C)([O-])CCCNc1c2ccccc2nc2cccc([N+](=O)[O-])c12 | -25% (inactive) |
| Cc1cccc2c(NCCCN(C)C)c3c([N+](=O)[O-])ccc(C)c3nc12 | -8% (inactive) |
| OC1(c2ccccc2)C2CC=CC2C1(c1ccccc1)c1ccccc1 (stereo unspecified) | 0% (inactive) |
| C[n+]1c(-c2ccc(/C=N/NC(=O)c3ccc(C(=O)N/N=C/c4ccc(-c5cn6ccccc6[n+]5C)cc4)cc3)cc2)cn2ccccc21 | -5% (inactive) |
| CCN(CC)CCC(=O)Nc1ccc2sc3ccccc3c(=O)c2n1 | -3% (inactive) |
| O=[N+]([O-])c1ccc2nc(=S)[nH]n2c1 | -9% (inactive) |
| O=C(c1ccccc1)[C@H]1Nc2ccc(Cl)cc2[C@H]2OCCC[C@@H]12 | -22% (inactive) |
| COc1cc([N+](=O)[O-])c2ncccc2c1Br | -15% (inactive) |
| O=S(=O)(c1cccc(C(F)(F)F)c1)N1c2ccccc2-n2cccc2C1c1cccnc1 (stereo unspecified) | -27% (inactive) |
| CC(C)(C)OC(=O)NCCCCC(NC(=O)C(Cc1c[nH]c2ccccc12)NC(=O)OCC1c2ccccc2-c2ccccc21)C(=O)O (stereo unspecified) (Fmoc-Trp-Lys(Boc)-OH; configuration not given here) | -3% (inactive) |
